Laboratory results published in PubChem BioAssay AID1159580 (chemical genetic matrix, 2015).
Screen size: about 5,500 compounds; about 2,000 (36%) were called active. Not shown: some 18% with an inconclusive outcome. Rule as the data show it: active = normalized growth mostly below about 0.91 (no sharp cut-off); inconclusive = no clear call, values can overlap the other calls; inactive = mostly above about 0.92. The list shows a part of the results.

Test: chemical genetic growth profiling, strain panel (AID 1159580);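 also: tested at 20 µM; growth read once vehicle control cultures reached saturation at 30 °C; 1 = growth at the plate median or of vehicle wells; lower values mean less growth of the strain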
Details: S. cerevisiae deletion strains, growth OD
[1] = locus YAL013W, strain DEP1, active compounds read low
[2] = locus YBR229C, strain ROT2, active compounds read low
[3] = locus YDL101C, strain DUN1, active compounds read low
[4] = locus YDR150W, strain NUM1, active compounds read low
[5] = locus YEL061C, strain CIN8, active compounds read low
[6] = locus YGR078C, strain PAC10, active compounds read low
[7] = locus YGR229C, strain SMI1, active compounds read low
[8] = locus YHR030C, strain SLT2, active compounds read low
[9] = locus YHR087W, strain rtc3, active compounds read low
[10] = locus YJR043C, strain POL32, active compounds read low
[11] = locus YJR075W, strain HOC1, active compounds read low
[12] = locus YLR039C, strain RIC1, active compounds read low
[13] = locus YLR058C, strain SHM2 (second series), active compounds read low
[14] = locus YLR085C, strain ARP6, active compounds read low
[15] = locus YLR262C, strain YPT6, active compounds read low
[16] = locus YML094W, strain GIM5, active compounds read low
[17] = locus YMR219W, strain ESC1, active compounds read low
[18] = locus YMR263W, strain SAP30, active compounds read low
[19] = locus YMR307W, strain GAS1, active compounds read low
[20] = locus YNL153C, strain GIM3, active compounds read low
[21] = locus YNL298W, strain CLA4 (second series), active compounds read low
[22] = locus YNL322C, strain KRE1, active compounds read low
[23] = locus YNR030W, strain Alg12, active compounds read low
[24] = locus YOL006C, strain TOP1, active compounds read low
[25] = locus YPL055C, strain LGE1, active compounds read low
[26] = locus YPL241C, strain CIN2, active compounds read low
[27] = locus YPR135W, strain CTF4, active compounds read low
[28] = locus YDL134C, strain PPH21, active compounds read low
[29] = locus YKL190W, strain CNB1, active compounds read low

Measured: normalized growth

Nc1nc(Sc2cc(-n3cccc3)c(Cl)cc2[N+](=O)[O-])n[nH]1
inactive: [1] 0.992 | [2] 1 | [3] 0.998 | [4] 0.997 | [5] 0.994 | [6] 0.995 | [7] 1 | [8] 0.972 | [9] 0.992 | [10] 0.996 | [11] 1.01 | [12] 0.973 | [13] 1 | [14] 0.972 | [15] 1 | [16] 0.983 | [17] 1 | [18] 1.01 | [19] 0.985 | [20] 0.995 | [21] 0.972 | [22] 1 | [23] 0.995 | [24] 1.02 | [25] 0.989 | [26] 0.936 | [27] 0.933

Cc1nc(C(F)(F)F)nc(Sc2n[nH]c(-c3cc(Cl)cc(Cl)c3)n2)c1C
inactive: [1] 1.03 | [2] 1.01 | locus YCL061C, strain MRC1, active compounds read low 1 | [3] 0.996 | [28] 1.01 | [4] 0.996 | [5] 0.985 | [6] 1.01 | [7] 1.01 | [8] 1.02 | [9] 1.03 | [10] 1.01 | [11] 1.02 | [29] 1 | [12] 1.07 | [13] 0.998 | [15] 1.02 | [16] 0.994 | [17] 1.02 | [18] 0.993 | [19] 0.988 | [20] 0.995 | [21] 0.966 | [22] 0.995 | [23] 0.974 | [25] 1.03 | [26] 1.07 | [27] 1.17
active: [14] 1.25 [resistant]

Cn1c(Sc2ccc(C(F)(F)F)cc2[N+](=O)[O-])nnc1C(F)(F)F
inactive: [1] 1 | [2] 1.01 | [3] 1.02 | [4] 0.988 | [5] 1 | [6] 1.01 | [8] 1.04 | [9] 1 | [10] 1 | [11] 0.973 | [29] 1.01 | [12] 1.02 | [13] 1.01 | [14] 1.05 | [15] 1.01 | [16] 1.05 | [17] 0.996 | [18] 0.994 | locus YNL128W, strain TEP1, active compounds read low 0.994 | [20] 1 | [21] 0.993 | [22] 1 | [23] 1.02 | [24] 0.899 | [25] 1.01 | [26] 1.11 | [27] 1.05

Nc1nc(Sc2ccc(C(F)(F)F)cc2[N+](=O)[O-])n[nH]1
inactive: [1] 0.988 | [2] 0.998 | [3] 1.02 | [4] 0.901 | [5] 1.02 | [6] 1.01 | [8] 1.03 | [9] 0.988 | [10] 1.01 | [11] 1.01 | [29] 1 | [12] 1.07 | [13] 1.01 | [14] 1.16 | [15] 1.03 | [16] 0.995 | [17] 1 | [18] 1.01 | [19] 1.24 | [20] 1.01 | [21] 1.01 | [22] 1 | [23] 0.999 | [24] 1.06 | [25] 0.872 | [26] 1.08 | [27] 0.892

O=[N+]([O-])c1cc(C(F)(F)F)ccc1Sc1ccc(Cl)cc1
inactive: [1] 1 | [2] 1.01 | [3] 1 | [28] 0.98 | [4] 0.957 | [5] 1.01 | [6] 1.01 | [8] 0.901 | [9] 1.01 | [10] 1 | [11] 1.02 | [29] 1.01 | [12] 0.928 | [13] 1 | [15] 0.967 | [16] 0.97 | [17] 1.01 | [18] 1.01 | [20] 1.02 | [21] 0.995 | [22] 0.996 | [23] 0.978 | [25] 1.04 | [26] 0.967 | [27] 0.97
active: [14] 0.757
